From PubChem BioAssay (NCATS)
Results filed as inconclusive are left out. Active and inactive are the calls of the source. Calls come from the whole dose curve; as a rule, active = well fitted cell-killing curve with a large enough effect; inconclusive = small, poorly fitted or top-dose-only effect; inactive = flat fitted curve, though single readings scatter.

assay: qHTS of pediatric cancer cell lines to identify multiple opportunities for drug repurposing: Primary screen for Rh18 cells (AID 1347102); conditions: Rh18 rhabdomyosarcoma viability, CellTiter-Glo luminescence, 48 h; series mostly up to 46 µM; activity change, negative = cytotoxic: at the top concentration; note: nearly all actives have a fitted effect of over 65% in size
Procedure, shortened: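 Viability after 48 h compound treatment at 37C, 500-1,000 cells/well, read as ATP luminescence with CellTiter-Glo. Primary screens used 11-point (MIPE, 0.78 nM-46 µM) or 8-point (NPC, 0.59 nM-46 µM) final concentrations; follow-up screens used 11-point dilutions.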
% is set by controls: 0 for no effect and ±100 for the full control effect.

SMILES | activity change, negative = cytotoxic
CNC(=O)CN(CCN(CCN(CC(=O)[O-])CC(=O)NC)CC(=O)[O-])CC(=O)[O-].O.[Gd+3] | 12.7% (inactive)
OC(CCN1CCCCC1)(c1ccccc1)c1ccccc1 | 3.68% (inactive)
COc1cc2c(cc1OC)[C@@H]1CC(=O)[C@@H](CC(C)C)CN1CC2 | 6.31% (inactive)
CC1(C)O[C@@H]2C[C@H]3[C@@H]4CCC5=CC(=O)CC[C@]5(C)[C@@]4(F)[C@@H](O)C[C@]3(C)[C@]2(C(=O)CCl)O1 | 22.6% (inactive)
CCCC(=O)O[C@]1(C(=O)CO)CC[C@H]2[C@@H]3CCC4=CC(=O)CC[C@]4(C)[C@H]3[C@@H](O)C[C@@]21C | -0.525% (inactive)
C[C@]12CC[C@H]3[C@@H](CCC4=CC(=O)CC[C@@]43C)[C@@H]1CC[C@@H]2C(=O)CO | -1.69% (inactive)
C[C@@H]1C[C@H]2[C@@H]3CCC4=CC(=O)C=C[C@]4(C)[C@@]3(F)[C@@H](O)C[C@]2(C)[C@H]1C(=O)CO | 9.77% (inactive)
C[C@@H]1C[C@H]2[C@@H]3C[C@H](F)C4=CC(=O)C(Cl)=C[C@]4(C)[C@@]3(F)[C@@H](O)C[C@]2(C)[C@@]1(O)C(=O)CO | 11% (inactive)
CC(=O)[C@H]1CC[C@H]2[C@@H]3C[C@H](C)C4=CC(=O)CC[C@]4(C)[C@H]3[C@@H](O)C[C@]12C | 0.908% (inactive)
O=C(OCC(O)CO)c1ccccc1Nc1ccnc2cc(Cl)ccc12 (stereo not drawn) | -14.8% (inactive)
CC(=O)Oc1ccc(C(c2ccc(OC(C)=O)cc2)c2ccccn2)cc1 | -4.07% (inactive)
O=C(COc1ccc(Cl)cc1)N1CCN(Cc2ccc3c(c2)OCO3)CC1 | 0.923% (inactive)
CCOC(=O)n1ccn(C)c1=S | -0.933% (inactive)
COc1cc(C(=S)N2CCOCC2)cc(OC)c1OC | -5.23% (inactive)
CCCCC(=O)O[C@]1(C(=O)CO)CC[C@H]2[C@@H]3CCC4=CC(=O)CC[C@]4(C)[C@H]3[C@@H](O)C[C@@]21C | 10.2% (inactive)
CCN(CC)CCOC(=O)C(c1ccccc1)C1CCCCC1 (stereo not drawn) | -26.8% (inactive)
NC(CS)C(=O)O (stereo not drawn) | 12.4% (inactive)
Cc1c(F)c(N2CCNC(C)C2)cc2c1c(=O)c(C(=O)O)cn2C1CC1 (stereo not drawn) | 7% (inactive)
CC(=O)OCC(=O)[C@@]1(O)CC[C@H]2[C@@H]3CCC4=CC(=O)C=C[C@]4(C)[C@H]3[C@@H](O)C[C@@]21C | 12.9% (inactive)

SMILES | activity change, negative = cytotoxic
COc1cc(/C=C/C(=O)O[C@H]2CC[C@]34C[C@]35CC[C@]3(C)[C@@H]([C@H](C)CCC=C(C)C)CC[C@@]3(C)[C@@H]5CC[C@H]4C2(C)C)ccc1O | -27.2% (inactive)
CCCCCCCCCCCCCCNCCO | -12.1% (inactive)
CC1(C)O[C@@H]2C[C@H]3[C@@H]4C[C@H](F)C5=CC(=O)CC[C@]5(C)[C@H]4[C@@H](O)C[C@]3(C)[C@]2(C(=O)CO)O1 | 15.3% (inactive)
CC(C)(CO)[C@@H](O)C(=O)NCCCO | 18.9% (inactive)
CCN(CC)C(=O)N1CCN(C)CC1 | 8.2% (inactive)
NC(CO)(CO)CO | 7.11% (inactive)
NCCCC[C@H](N[C@@H](CCc1ccccc1)C(=O)O)C(=O)N1CCC[C@H]1C(=O)O | 6.79% (inactive)
O=C(O)CNC(=O)c1ccccc1 | 9.96% (inactive)
Cc1nc2n(c(=O)c1CCN1CCC(c3noc4cc(F)ccc34)CC1)CCC[C@H]2O | 14.1% [at 16.1 µM] (inactive)
O=c1[nH]c(=O)n([C@H]2C[C@H](O)[C@@H](CO)O2)cc1C(F)(F)F | -10.7% (inactive)
CC(Cc1ccccc1)(NC(=O)CN)c1ccccc1 (stereo not drawn) | 5.94% (inactive)
OCc1ccccc1O | 16.9% (inactive)
CO/N=C1\CN(c2nc3c(cc2F)c(=O)c(C(=O)O)cn3C2CC2)CC1CN (stereo not drawn) | 10.8% (inactive)
C[C@]12CCC(=O)C=C1[C@@H]1C[C@@H]1[C@H]1[C@@H]3[C@@H]4C[C@@H]4[C@@]4(CCC(=O)O4)[C@@]3(C)CC[C@@H]12 | -9.47% (inactive)
c1ccc(CNCCNCc2ccccc2)cc1 | 8.66% (inactive)
OC[C@H]1O[C@H](O[C@]2(CCl)O[C@H](CCl)[C@@H](O)[C@@H]2O)[C@H](O)[C@@H](O)[C@H]1Cl | 15.3% (inactive)
O=C1OC2(c3ccc(O)cc3Oc3cc(O)ccc32)c2ccccc21 | -8.1% (inactive)
C[C@]12CC[C@@H]3c4ccc(O)cc4CC[C@H]3[C@@H]1C[C@@H](O)[C@@H]2O | -15.9% (inactive)
NCCC(O)(P(=O)(O)O)P(=O)(O)O | -1.36% (inactive)
